# Experimental data: PubChem BioAssay
# Active and inactive are the calls of the source.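 How the source made its calls, unless noted: active means fluorescence slope after compound addition differing from the mean of all tested samples at 99.7% confidence, mostly higher but some lower; inactive means the rest.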
# How the values were obtained:
# [1] = endothelial E-selectin expression blockers – imaging, HUVEC, immunofluorescence, MLSMR starter and 10KST1 sets, primary screen (AID 487;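 active means visually confirmed hit in the image check and inhibition above 20%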;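 on inhibition: signal is fraction of cell area covered by stained E-selectin grains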;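 on nuclei count: 100% = median nuclei count of all wells on the same plate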); conditions: HUVEC TNFalpha-induced E-selectin immunofluorescence imaging, at 2 µM; inhibition: stronger effect = higher value; nuclei count: measured here: cell number, toxicity
# [2] = Primary imaging screen for DUSP6 inhibitors that restore phospho-Erk in transfected HeLa cells, chemical complementation (AID 609;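 active means compounds giving at least 50% inhibition in the cell-based MKP-3 phosphatase rescue imaging test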;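 on inhibition: phospho-Erk level distribution per well compared with pooled transfected vehicle control wells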); conditions: HeLa MKP-3 transfected, phospho-Erk imaging KS statistic, at 10 µM, cells stimulated with TPA for 15 min
# [3] = biological target: Dual specificity protein phosphatase 6 (Homo sapiens) (UniProt Q16828); assay: as above; conditions: HeLa MKP-3 transfected, phospho-Erk imaging KS statistic; at 10 µM; stronger effect = higher value; cells stimulated with TPA for 15 min
# [4] = biological target: Voltage-gated potassium channel subunit beta-2 (Rattus norvegicus) (UniProt P62483); assay: inhibitors of rat Kvbeta2 reductase activity – biochemical, NADPH fluorescence, primary screen (AID 622;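 active means fluorescence slope higher than the sample average by over 3 SD, cut at about -0.22 in these data, passing the limit was not always enough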;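 further: slope of raw intensity against log time taken from 70 to 1610 s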); conditions: recombinant KvBeta, 4-cyanobenzaldehyde reduction, at 10 µM, stronger effect = higher value
# [5] = biological target: Voltage-gated potassium channel subunit beta-2 (Rattus norvegicus) (UniProt P62483); assay: enhancers of rat Kvbeta2 NADPH turnover – biochemical, NADPH fluorescence, primary screen (AID 623;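 active means NADPH fluorescence slope more negative than the mean of all samples by about 3 SD, 99.7% confidence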;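 further: fluorescence intensity change per second fitted from 20 to 320 s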); conditions: Recombinant KvBeta, NADPH fluorescence decrease slope, 10 min; at 10 µM; stronger effect = lower value
# [6] = biological target: Muscarinic acetylcholine receptor M4 (Homo sapiens) (UniProt P08173); assay: M4-linked GIRK flux change, two-sided – cell-based, HEK293 M4/GIRK, thallium flux, BTC-AM, M4 allosteric agonist project, primary screen (AID 625); conditions: at 10 µM, actives lie on both sides;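 further: thallium influx through GIRK channels coupled to M4 in HEK293 cells with BTC-AM dye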
# [7] = inhibitors of larval lipid processing in zebrafish, primary screen, whole organism, PED6 fluorescence, gall bladder and intestine (AID 686;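 active means a full or partial loss of lipid-probe fluorescence in the fish gall bladder, intestine or both, judged by eye; inactive means no fluorescence loss, or compound toxic to the fish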;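 further: larvae 5 to 7 days old with five fish per well; signal comes from phospholipase A2 cleavage of quenched PED6 carried via bile; overnight exposure to compound and PED6 before scoring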); conditions: Zebrafish larvae PED6 lipid processing, fluorescence scoring; screened at 20 µM (by protocol)
# [8] = loss of swimming-algae plug formation – whole organism, Chlamydomonas reinhardtii, WT vs cilia-less mutant, absorbance, 96-well, primary screen (AID 463189;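 active means inhibition at or above 50% relative to wild type and mutant plate controls; inactive means inhibition below 50%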;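 further: 0% = wild type cc124 cells in DMSO and 100% = ciliumless bld1 mutant cells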); conditions: Chlamydomonas reinhardtii gravitaxis, OD600 absorbance, 2 days; at 10 µM; stronger effect = higher value
# [9] = measured here: cell density z-score
# [10] = measured here: nuclear c-Myc green intensity z-score
# [11] = measured here: nuclear pErk red intensity z-score, stronger effect = higher value
# Chain of Dual specificity protein phosphatase 6 (Homo sapiens) (Q16828 whole entry, looked up): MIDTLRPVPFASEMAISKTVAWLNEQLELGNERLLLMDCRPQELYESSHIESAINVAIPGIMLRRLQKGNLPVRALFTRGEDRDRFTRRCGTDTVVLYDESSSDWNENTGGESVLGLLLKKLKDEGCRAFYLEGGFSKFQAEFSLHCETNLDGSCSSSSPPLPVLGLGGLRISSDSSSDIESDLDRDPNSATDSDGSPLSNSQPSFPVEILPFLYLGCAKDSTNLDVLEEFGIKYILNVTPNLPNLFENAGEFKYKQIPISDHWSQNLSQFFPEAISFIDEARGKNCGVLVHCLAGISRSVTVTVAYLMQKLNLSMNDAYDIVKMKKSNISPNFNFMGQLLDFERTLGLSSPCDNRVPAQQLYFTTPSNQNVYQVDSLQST
# Chain of Muscarinic acetylcholine receptor M4 (Homo sapiens) (P08173 whole entry, looked up): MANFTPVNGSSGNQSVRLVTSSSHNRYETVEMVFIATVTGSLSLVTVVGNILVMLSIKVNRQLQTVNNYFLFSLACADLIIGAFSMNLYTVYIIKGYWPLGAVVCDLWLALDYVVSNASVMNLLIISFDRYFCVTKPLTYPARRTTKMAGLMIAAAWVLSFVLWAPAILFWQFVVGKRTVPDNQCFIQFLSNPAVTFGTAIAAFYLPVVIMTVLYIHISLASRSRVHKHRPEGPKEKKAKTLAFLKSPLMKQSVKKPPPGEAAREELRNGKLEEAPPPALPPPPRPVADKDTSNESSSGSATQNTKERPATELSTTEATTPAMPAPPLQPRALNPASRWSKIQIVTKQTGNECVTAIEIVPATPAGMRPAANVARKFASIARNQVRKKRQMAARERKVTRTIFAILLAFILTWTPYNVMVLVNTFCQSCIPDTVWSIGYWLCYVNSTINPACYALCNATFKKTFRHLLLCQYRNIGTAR
# Chain of Voltage-gated potassium channel subunit beta-2 (Rattus norvegicus) (P62483 whole entry, looked up): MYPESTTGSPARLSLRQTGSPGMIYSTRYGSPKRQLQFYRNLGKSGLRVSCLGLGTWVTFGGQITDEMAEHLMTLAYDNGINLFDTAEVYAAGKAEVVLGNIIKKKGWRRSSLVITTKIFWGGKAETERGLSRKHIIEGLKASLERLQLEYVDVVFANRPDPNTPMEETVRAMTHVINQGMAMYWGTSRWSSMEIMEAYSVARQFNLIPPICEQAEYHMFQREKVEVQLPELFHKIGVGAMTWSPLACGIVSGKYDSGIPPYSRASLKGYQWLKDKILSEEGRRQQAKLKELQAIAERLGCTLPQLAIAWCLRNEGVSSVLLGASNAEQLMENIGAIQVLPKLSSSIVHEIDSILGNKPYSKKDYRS
SMILES,inhibition [1],nuclei count [1],"z-score [2, 9]","z-score [2, 10]","z-score [2, 11]",inhibition [3],fluorescence slope [4],NADPH fluorescence slope [5],fluorescence slope [6],outcome [7],inhibition [8]
CCC(=O)Oc1oc(-c2ccccc2)nc1C=Nc1ccccc1OC,-41.7% (inactive),161%,0.687,0.248,1.48,9.39% (inactive),-0.381 (inactive),-4.4e-05 (inactive),0.00681 (inactive),inactive,10.5% (inactive)
CN1CC(=O)Nc2ccc(F)cc2C1=O,-12.8% (inactive),108%,-0.408,1.54,-1.19,7.48% (inactive),-0.414 (inactive),-5.5e-06 (inactive),0.0056 (inactive),inactive,-6.78% (inactive)
O=C(CCN1CCc2ccccc2CC1)c1ccc2c(c1)OCCO2,-194% (inactive),154%,1.21,0.758,0.122,9.39% (inactive),-0.406 (inactive),-5.2e-05 (inactive),0.00461 (inactive),inactive,40.1% (inactive)
CCn1cc(/C=N/O)c(C)n1,-98.3% (inactive),153%,1.83,-0.528,-0.0353,13.2% (inactive),-0.345 (inactive),-3.9e-05 (inactive),0.00667 (inactive),inactive,17.2% (inactive)
c1ccc2c(c1)nc(CN1CCOCC1)n1c3ccccc3nc21,-88% (inactive),174%,-0.838,-0.224,1.09,-3.98% (inactive),-0.309 (inactive),-2.8e-05 (inactive),0.00659 (inactive),inactive,-4.79% (inactive)
C=C(Br)CN1CCN(CC(=C)Br)CC1,-179% (inactive),175%,2.33,-0.834,-0.983,17% (inactive),-0.428 (inactive),-2.9e-05 (inactive),0.00828 (inactive),inactive,5.24% (inactive)
COCCN(Cc1ccccc1)P(=O)(O)c1ccccc1OCC(=O)O,-21.2% (inactive),151%,1.19,-1.67,0.944,15.1% (inactive),-0.446 (inactive),-4.4e-05 (inactive),0.00543 (inactive),inactive,19.2% (inactive)
COc1ccc(OC)c(N=C(C)C2=C(O)COC2=O)c1,-20.1% (inactive),104%,-1.31,0.523,0.389,-0.159% (inactive),-0.404 (inactive),6.7e-06 (inactive),0.00554 (inactive),inactive; toxic,-11.6% (inactive)
O=C(NCCO)C1(c2ccccc2)CCCC1,-0.2% (inactive),87.4%,-1.49,2.28,-1.5,20.8% (inactive),-0.406 (inactive),-8.2e-06 (inactive),0.00732 (inactive),inactive,-4.89% (inactive)
O=C(CCN1CCc2ccccc21)c1ccc2c(c1)OCCO2,-46.2% (inactive),144%,-0.121,-0.0206,-0.911,-0.159% (inactive),-0.436 (inactive),-2.2e-05 (inactive),0.00393 (inactive),inactive,3.69% (inactive)
COC(=O)C1C(=O)NCC1c1ccccc1 (stereo not drawn),1.3% (inactive),81.1%,5.99,-1.76,-1.15,49.5% (inactive),-0.482 (inactive),-4e-05 (inactive),0.00479 (inactive),inactive,31.4% (inactive)
CCC(NC(=O)Nc1nnc(C(F)(F)F)s1)(C(F)(F)F)C(F)(F)F,-242% (inactive),141%,0.851,-0.831,0.704,18.4% (inactive),-0.449 (inactive),-4.2e-05 (inactive),0.00231 (inactive),inactive; toxic,9.74% (inactive)
COc1ccc(C(=O)NCC(=O)n2nc(C)cc2C)cc1OC,-38.7% (inactive),95.9%,-0.145,0.45,-1.73,3.66% (inactive),-0.415 (inactive),-1.8e-05 (inactive),0.00491 (inactive),inactive,-5.61% (inactive)
